The record followed here is PubChem BioAssay (NCATS).

The nature of experiment [1]: Cell Viability - SH-SY5Y (AID 544).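 Also: cells exposed to compound for 40 hours; nearly all actives have a fitted effect of over 55% in size.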 Also: potency is read from the fitted curve at half-maximal effect.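 As to viability change, negative = cytotoxic: 0% = DMSO alone and -100% = 100 µM tamoxifen.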 The settings on record: SH-SY5Y neuroblastoma cell viability; viability change, negative = cytotoxic: at 92.2 µM (top of the series). In outline: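 Luminescent ATP read-out (CellTiter-Glo) measures loss of viable SH-SY5Y neuroblastoma cells after 40 hr compound exposure at 37 °C. AC50 values derive from standard Hill modelling of qHTS concentration-response data.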

Experiment [2] is described as follows: Cellular Toxicity (caspase-3) SHSY5Y (AID 657). A digest of the protocol: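 SH-SY5Y human neuroblastoma cells, 1500/well, exposed to compound for 16 hours at 37 °C in complete medium. Caspase-3/7 activity read by Caspase-Glo luminescence after 1 hr at room temperature, normalized to DMSO and 10 uM staurosporine; AC50 from Hill fit.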
A short description of experiment [3]: Cellular Toxicity (caspase-3) H-4-II-E (AID 663).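 Also: cells exposed to compound for 16 hr before readout; 0% = DMSO basal and 100% = 100 µM tamoxifen.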 The following applies: Potency: caspase-3 activation. In outline:
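Rat hepatoma H-4-II-E cells (1500/well) plated 5 hr, then exposed to compound titrations for 16 hr at 37 °C. Caspase-Glo 3/7 luminescence read after 20 min at RT; data normalized to DMSO and 100 uM tamoxifen, AC50 from Hill fits.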

Experiment [4] is described as follows: Cellular Toxicity (caspase-3) Renal Proximal Tubule (AID 667).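 Also: cells exposed to compound for 16 hours at 37 °C before detection; 0% = DMSO basal and 100% = 10 µM staurosporine.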 In outline: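 Freshly isolated primary rat kidney proximal tubule cells, 1000/well, treated 16 hr at 37 °C, then Caspase-Glo 3/7 luminescence after 1 hr. Normalized to DMSO and 10 uM staurosporine; AC50 from Hill fit.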
Experiment [5] can be described thus: MultiTox-Fluor Cytotoxicity Assay - LYMP1-001 - Live Cells (AID 947).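 Also: 0% = DMSO only and full inhibition = tetraoctylammonium bromide control.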
Experiment [6] is described as follows: Cell Viability - LYMP2-002 (AID 977).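 Also: compound exposure lasted 24 h at 37 °C; plate controls were DMSO only for no effect and 92 µM tetraoctylammonium bromide for full effect.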 In outline: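 Human lymphoblastoid LYMP2-002 cells, 2500 per well, exposed to compounds for 24 h at 37 C in complete medium; viability read as intracellular ATP by CellTiter-Glo luminescence, AC50 from Hill fits.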
A short description of experiment [7]: Cell Viability - LYMP2-006 (AID 978). Also: nearly all actives have a fitted effect of over 60% in size. Also: potency is read from the fitted curve at half-maximal effect. A digest of the protocol: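 Human lymphoblastoid cells (LYMP2-006), 2500/well in complete medium, were treated with compound for 24 hr at 37 C. Cellular ATP was read by CellTiter-Glo luminescence after 30 min, and AC50 values came from Hill-equation fits of concentration-response data.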
The nature of experiment [8]: Cell Viability - LYMP2-016 (AID 984). Also: nearly all actives have a fitted effect of over 55% in size. Also: potency is read from the fitted curve at half-maximal effect. A digest of the protocol:
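Human lymphoblastoid LYMP2-016 cells, 2500 per well, treated with compounds for 24 h at 37 C. Viability read as intracellular ATP by CellTiter-Glo luminescence after 30 min at room temperature; AC50 from Hill fits of concentration-response.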

Experiment [9] in a line: Cell Viability - LYMP1-002 - Assay at 24 hr (AID 993). Also: % is scaled to controls: 0 for no effect and ±100 for the full control effect. In outline:
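Cells plated 2500/well, 5 hr 37 C; compounds added, 24 hr 37 C; CellTiter-Glo added, 30 min RT; luminescence read. Tetraoctylammonium bromide positive control. Hill-equation AC50.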

Experiment [10] can be described thus: qHTS assay for small molecule agonists of retinoid X receptor alpha signaling (AID 588544; calls by dose curve;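 as to activation: 0% = DMSO basal wells and 100% = reference agonist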). The settings on record: HEK293T RXRa-UAS-bla, beta-lactamase reporter, 18 h; 530 nm emission. A general note: qHTS replaces the single test concentration by a dilution series.
In experiment [11] the target is Retinoic acid receptor RXR-alpha (Homo sapiens) (UniProt P19793). The experiment is described as above.
Sequence of Retinoic acid receptor RXR-alpha (Homo sapiens) (P19793 whole entry, looked up): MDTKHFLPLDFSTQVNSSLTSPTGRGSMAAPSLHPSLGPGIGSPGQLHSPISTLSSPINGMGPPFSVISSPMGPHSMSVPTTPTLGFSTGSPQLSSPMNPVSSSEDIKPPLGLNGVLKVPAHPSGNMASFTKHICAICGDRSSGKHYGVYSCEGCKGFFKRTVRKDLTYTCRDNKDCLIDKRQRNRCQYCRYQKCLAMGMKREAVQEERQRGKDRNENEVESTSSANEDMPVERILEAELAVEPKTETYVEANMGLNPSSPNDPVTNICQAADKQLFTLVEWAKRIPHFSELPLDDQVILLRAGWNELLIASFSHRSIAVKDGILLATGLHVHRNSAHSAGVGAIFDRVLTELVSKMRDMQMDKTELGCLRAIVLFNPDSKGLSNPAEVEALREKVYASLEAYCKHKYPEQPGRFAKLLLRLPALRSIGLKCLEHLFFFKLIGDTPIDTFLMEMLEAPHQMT
Experiment [12] deals with Voltage-gated inwardly rectifying potassium channel KCNH2 (Homo sapiens) (UniProt Q12809). Kind of experiment: qHTS Assay for Small Molecule Inhibitors of the Human hERG Channel Activity (AID 588834).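 Also: top concentration of the series differs between compounds; % is scaled to controls: 0 for no effect and ±100 for the full control effect; lower thallium flux fluorescence means stronger hERG block; nearly all actives have a fitted effect of over 50% in size.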 In outline:
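U2OS cells BacMam-transduced with hERG, 2000 cells/well, compound ~10 min at 37 °C before stimulation buffer. FluxOR thallium flux fluorescence read kinetically on FDSS; decrease indicates block; AC50 from Hill fits.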

Experiment [13] addresses Tumor necrosis factor (Homo sapiens) (UniProt P01375). Description: qHTS assay to identify small molecules that stimulate Tumor Necrosis Factor-alpha (TNF-alpha) secretion (AID 651757; active = well fitted curve in the direction sought with a large enough effect in the signal ratio; the % refers to the signal ratio; also: 0% is about no effect). A digest of the protocol: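 Read-out is HTRF, a TR-FRET sandwich of cryptate- and XL665-labeled anti-TNF-alpha antibodies detecting cytokine secreted by THP-1 cells. Cells had been incubated with test compounds at 37 C for 17 hrs beforehand.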

Experiment [14] in a line: qHTS assay for small molecule antagonists of the retinoid-related orphan receptor gamma (ROR-gamma) signaling pathway - cell viability counter screen (AID 720652; active = well fitted curve in the direction sought with a large enough effect in the repeat runs; an effect the other way counts as inactive or inconclusive;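 also: compound exposure lasted 16 hr before ATP read; % is scaled to controls: 0 for no effect and ±100 for the full control effect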). In outline:
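Luminescence from CellTiter-Glo after 30 min at room temperature reported cellular ATP as the cytotoxicity measure. Cells were the CHO reporter line with doxycycline-induced ROR-gamma expression, exposed to compound for 16 hr at 37 C.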

A short description of experiment [15]: qHTS assay for cell viability of HEK293 cells (AID 743288). Also: % is scaled to controls: 0 for no effect and ±100 for the full control effect; nearly all actives have a fitted effect of over 50% in size. The settings on record: ATP luminescence (CellTiter-Glo), 18 h, stronger effect = lower value. In outline: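 Parental HEK293 cells, 2,000 per well, preincubated at least 5 h at 37 C, then exposed to compounds in DMSO for 18 h at 37 C. Viability by CellTiter-Glo ATP luminescence after 30 min at room temperature.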

Experiment [16] is described as follows: qHTS assay for small molecule activators of the human pregnane X receptor (PXR) signaling pathway (AID 720659; call rule not given here; also: 0% is about no effect).
Experiment [17] is described as follows: Cell Viability - HepG2 (AID 433; calls by dose curve;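 also: potency is read from the fitted curve at half-maximal effect; cells exposed to compound for 40 hours; potency for ATP loss meaning cytotoxicity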). The settings on record: qHTS. A digest of the protocol:
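HepG2 cells, 1500 per well, treated 40 hr at 37 °C in complete medium; viability from intracellular ATP by CellTiter-Glo luminescence. Normalized to DMSO and 100 uM tamoxifen; AC50 from Hill fit of qHTS concentration-response.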

Experiment [18] is described as follows: Cellular Toxicity (caspase-3) N2a (AID 665).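 Also: compound exposure lasted 16 h at 37 °C before readout.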 A digest of the protocol:
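N2a cells, 1500/well, 5 h settle at 37 °C; cpd 16 h, 37 °C; Caspase-Glo 3/7, 1 h RT; luminescence. Norm: DMSO = 0, 10 uM staurosporine = 100%. AC50, Hill fit.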

Experiment [19] can be described thus: MultiTox-Fluor Cytotoxicity Assay - LYMP1-002 - Dead Cells (AID 960). Also: nearly all actives have a fitted effect of over 60% in size. A digest of the protocol:
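LYMP1-002 cells 2500/well; 5 hr 37 C pre-incubation; compound 16 hr 37 C; MultiTox-Fluor reagent 60 min RT; dead-cell fluor Ex/Em 485/520. Norm. to DMSO (0%) vs 15 uM tetraoctylammonium bromide (100%); Hill AC50.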

Experiment [20] in a line: Cell Viability - LYMP2-014 (AID 983). Also: nearly all actives have a fitted effect of over 50% in size. Also: potency is read from the fitted curve at half-maximal effect. In outline:
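Luminescent ATP signal (CellTiter-Glo, 30 min at room temperature) serves as the viability read-out after 24 hr compound exposure at 37 C. Cells were seeded at 2500 per well and settled 5 hr beforehand.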

Results filed as inconclusive are left out. Calls of active or inactive are those of the source. Unless noted, calls follow the shape of the dose curve; as a rule, active = well fitted curve in the direction sought with a large enough effect; inconclusive = small, poorly fitted or top-dose-only effect, or another doubt; inactive = no such curve, though single readings can be large; an effect the other way counts as inactive or inconclusive.

Sequence of Tumor necrosis factor (Homo sapiens) (P01375 whole entry, looked up): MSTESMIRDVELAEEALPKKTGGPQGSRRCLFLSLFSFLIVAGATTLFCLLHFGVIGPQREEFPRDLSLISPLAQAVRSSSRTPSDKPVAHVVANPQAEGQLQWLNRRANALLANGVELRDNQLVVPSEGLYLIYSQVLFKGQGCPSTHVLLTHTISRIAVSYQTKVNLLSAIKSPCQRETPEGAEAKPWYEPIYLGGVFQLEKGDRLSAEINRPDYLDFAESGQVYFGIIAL
Sequence of Voltage-gated inwardly rectifying potassium channel KCNH2 (Homo sapiens) (Q12809 whole entry, looked up): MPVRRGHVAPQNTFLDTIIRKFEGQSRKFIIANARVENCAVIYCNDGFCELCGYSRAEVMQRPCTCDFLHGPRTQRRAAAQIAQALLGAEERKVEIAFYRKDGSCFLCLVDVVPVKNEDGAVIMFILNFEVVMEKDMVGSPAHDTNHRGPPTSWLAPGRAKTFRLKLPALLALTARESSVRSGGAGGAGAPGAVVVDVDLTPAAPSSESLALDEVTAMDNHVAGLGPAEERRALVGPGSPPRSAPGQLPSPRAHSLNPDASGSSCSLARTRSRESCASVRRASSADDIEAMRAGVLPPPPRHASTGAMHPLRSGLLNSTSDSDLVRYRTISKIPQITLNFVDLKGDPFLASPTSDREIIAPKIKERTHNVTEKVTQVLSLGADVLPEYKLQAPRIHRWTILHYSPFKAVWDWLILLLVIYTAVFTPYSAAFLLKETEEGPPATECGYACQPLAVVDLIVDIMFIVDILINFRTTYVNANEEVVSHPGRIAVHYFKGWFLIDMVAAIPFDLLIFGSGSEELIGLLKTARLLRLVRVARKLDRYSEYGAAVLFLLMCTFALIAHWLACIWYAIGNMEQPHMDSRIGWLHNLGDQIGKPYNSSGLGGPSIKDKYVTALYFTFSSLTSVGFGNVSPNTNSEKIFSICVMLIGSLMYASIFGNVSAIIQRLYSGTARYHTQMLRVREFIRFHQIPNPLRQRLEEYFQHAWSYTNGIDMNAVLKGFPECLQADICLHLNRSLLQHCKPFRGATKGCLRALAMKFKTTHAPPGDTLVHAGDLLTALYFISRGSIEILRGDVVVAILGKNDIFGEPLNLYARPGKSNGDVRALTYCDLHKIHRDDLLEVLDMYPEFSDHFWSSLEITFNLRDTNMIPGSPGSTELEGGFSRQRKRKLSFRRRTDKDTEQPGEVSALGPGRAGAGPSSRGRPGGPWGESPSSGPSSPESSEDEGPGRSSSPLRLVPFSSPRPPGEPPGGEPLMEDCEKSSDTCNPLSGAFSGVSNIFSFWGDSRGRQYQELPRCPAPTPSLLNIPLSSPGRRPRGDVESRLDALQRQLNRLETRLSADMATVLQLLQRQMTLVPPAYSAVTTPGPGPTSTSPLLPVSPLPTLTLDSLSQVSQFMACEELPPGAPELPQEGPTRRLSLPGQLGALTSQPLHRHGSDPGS

Consider `N#CC(Cl)(Cl)Cl`, for which the Potency entry in [1], in experiment [3], in [6], in [7], in experiment [8] and in experiment [9] was “inactive” each time. Besides, the Potency entry in experiment [12] and in experiment [14] was “inactive” each time. In addition, the compound was called inactive in experiment [2], in experiment [4], in [5], in [11], in [13] and in experiment [16]. For the same compound, the max response in experiment [10] was -10.8%; in [15] it was -13% (inactive).
As to `Cc1ccc(N)c(C)c1`, in [17], the Potency was > 92 µM (inactive). Moreover, the Potency entry in experiment [1], in [3], in experiment [19], in experiment [6], in [7] and in experiment [20] was “inactive” each time. The Potency entry in [8], in experiment [12] and in experiment [14] was “inactive” throughout. In addition, the outcome in experiment [2], in experiment [18], in experiment [4], in experiment [5], in experiment [11] and in experiment [13] was inactive. Also, the compound was called inactive in experiment [16]. For the same compound, the figures for the max response in experiment [10] and in [15] were -7.75% and 1.36% (inactive), respectively.
Consider `ClCC(Br)CBr` (stereo unspecified), for which the Potency in [17] was > 92 µM (inactive). Besides, the Potency entry in experiment [1], in [19], in [6], in [7], in experiment [20] and in experiment [12] was “inactive” each time. In addition, the Potency entry in experiment [14] was “inactive”. Also, the result in [2], in [18], in [4], in [5], in experiment [11] and in experiment [13] was inactive. Besides, the result in experiment [16] was inactive. Also, the max response in experiment [10] is -9.36%; in experiment [15] it was -7.97% (inactive).
In the case of `c1ccc(Nc2ccc(Nc3ccccc3)cc2)cc1`, the Potency in experiment [17] was > 92 µM (inactive). Also, the Potency result in experiment [3], in [6], in experiment [7], in experiment [8], in experiment [9] and in experiment [14] was “inactive” throughout. Further, the outcome in [18] and in [11] was inactive. The max response is 0.613% in experiment [10] and -19.5% (inactive) in experiment [15].
In the case of `Nc1c(Br)cc([N+](=O)[O-])cc1[N+](=O)[O-]`, the Potency in experiment [17] is > 92 µM (inactive). Also, the Potency entry in [1], in experiment [3], in [19], in [6], in experiment [7] and in experiment [8] was “inactive” in each case. For the same compound, the Potency entry in [9], in experiment [12] and in [14] was “inactive” each time. For the same compound, the compound was classed as inactive in experiment [2], in experiment [18], in experiment [4], in experiment [5], in experiment [11] and in experiment [16]. For the same compound, the max response in [10] is -9.23%; in [15] it was -10.1% (inactive).
Turning to `Oc1cc(Cl)c(Cl)c(Cl)c1`, the Potency in [17] is 59.9 µM (active). The outcome in [2], in experiment [18], in experiment [4], in experiment [5], in experiment [13] and in experiment [16] was inactive. Further, the Potency entry in experiment [3], in experiment [19], in [20], in experiment [9] and in experiment [12] was “inactive” in each case.
As for `C=CC(=O)OCCO`, in [17], the Potency was > 92 µM (inactive). Besides, the compound was classed as inactive in experiment [2], in experiment [4], in experiment [11], in [13] and in experiment [16]. Also, the Potency result in [3], in experiment [19], in [6], in experiment [8], in experiment [9] and in experiment [12] was “inactive” each time. In addition, the values for the max response in [10] and in [15] were -8.13% and -1.05% (inactive), respectively.
With `CN(C)c1ccc(N=Nc2ccccc2)cc1`, in experiment [17], the Potency is > 92 µM (inactive). The outcome in experiment [2], in experiment [4], in experiment [5] and in [11] was inactive. Moreover, the Potency entry in experiment [3], in experiment [7], in [20], in experiment [8], in experiment [9] and in experiment [12] was “inactive” throughout. Moreover, in experiment [14], the Potency entry is “inactive”. The max response is -0.567% in experiment [10] and -8.55% (inactive) in experiment [15].
Regarding `BrCC(Br)(Br)Br`, the Potency is > 92 µM (inactive) in [17] and 15.8 µM (active) in experiment [7]. Besides, the call in [2], in experiment [18], in [4], in [5], in experiment [11] and in experiment [13] was inactive. Besides, the call in experiment [16] was inactive. Besides, the Potency entry in experiment [3], in experiment [19] and in experiment [12] was “inactive” throughout. The max response in experiment [10] was found to be 19.6%.
Consider `Clc1ccc(C(c2ccccc2Cl)C(Cl)(Cl)Cl)cc1` (stereo unspecified), for which, in experiment [17], the Potency was > 92 µM (inactive). Also, the outcome in experiment [2], in experiment [4], in experiment [5] and in experiment [13] was inactive. The Potency result in experiment [3] and in [9] was “inactive” each time.
Consider `O=[N+]([O-])c1cccc(CCl)c1`, for which the call in experiment [2], in experiment [18], in [4], in experiment [5], in experiment [11] and in experiment [16] was inactive. The Potency entry in experiment [3], in experiment [6], in experiment [7], in [20], in experiment [8] and in [9] was “inactive” in each case. In experiment [12], the Potency result is “inactive”. Besides, the max response in experiment [10] is 10.9%; in experiment [15], -20.5% (inactive).
Take `N#C/C=C/C#N`: the Potency is > 92 µM (inactive) in experiment [17], 15.8 µM (active) in experiment [1], 39.8 µM (active) in [20] and 39.8 µM (active) in [8]. Further, the call in experiment [2], in experiment [18], in [4], in experiment [5], in experiment [13] and in experiment [16] was inactive. Further, the Potency result in experiment [3], in experiment [19], in [9], in [12] and in experiment [14] was “inactive” throughout.
In the case of `[C-]1=CC=CC1.[C-]1=CC=CC1.[Cl-].[Cl-].[Ti+4]`, in experiment [1], the viability change, negative = cytotoxic is -81.6% (active). Also, the Potency result in experiment [3], in experiment [19] and in [12] was “inactive” each time. The result in [18], in experiment [5] and in experiment [13] was inactive. Further, the max response in experiment [15] is -17.8% (inactive).
For `Oc1cc(Cl)c(Cl)c(Cl)c1Cl`, in [17], the Potency was 53.3 µM (active). The compound was classed as inactive in [2], in experiment [18], in experiment [4], in experiment [5] and in experiment [16]. The Potency result in experiment [3], in experiment [6], in experiment [7], in experiment [9] and in experiment [12] was “inactive” throughout. In addition, the max response in experiment [15] is -11.3% (inactive).
